# Source: PubChem
# bovine MsrA act: bovine methionine sulfoxide reductase A activation; activation, % at 10.6 µM; 360,000 tested, 0.3% active; AID 602163; purified bovine MsrA, absorbance read-out; in the data active = activation above about 7.5%;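 note: 0% = vehicle and 100% = reference activator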
# KLK7 zymogen act: activators of human kallikrein-7 zymogen; P49862; purified proKLK7, EDANS-DABCYL substrate fluorescence; 100% is mature enzyme control, 0% vehicle; activation, % at 7 µM; 370,000 tested, 0.9% active; AID 652039;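 active = activation above the mean of all tested compounds plus 3 SD, computed per campaign excluding outliers beyond control limits, cut at about 13% in these data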
# Target sequence (P49862 whole entry, looked up): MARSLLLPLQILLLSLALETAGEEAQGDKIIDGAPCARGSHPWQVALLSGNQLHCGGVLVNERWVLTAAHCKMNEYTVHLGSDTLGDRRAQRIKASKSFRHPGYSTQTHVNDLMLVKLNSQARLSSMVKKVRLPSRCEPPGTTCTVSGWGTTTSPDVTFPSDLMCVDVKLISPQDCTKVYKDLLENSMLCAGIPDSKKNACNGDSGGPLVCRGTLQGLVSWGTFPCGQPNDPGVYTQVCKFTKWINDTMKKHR
# MsrA inhibitor: inhibits bovine methionine sulfoxide reductase A; 360,000 tested, 0.75% active; purified bovine MsrA, absorbance read-out; inhibition, % at 15.5 µM; in the data active = inhibition above about 4.5%;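 note: 0% = vehicle wells with enzyme and 100% = reference inhibitor wells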
# SMARCA2 act: SMARCA2 function activation, primary screen | MG213 cells, MMTV-luciferase reporter, dexamethasone, overnight | activation, % at 9.1 µM | 370,000 tested, 1% active | AID 652017; in the data active = activation above about 7.8%;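 note: 0% = vehicle wells and 100% = reference activator wells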
# proKLK7 act conf: proKLK7 activation, confirmation | AID 686949 | 3,200 tested, 68% active | activation, % at 7 µM | purified proKLK7, EDANS-DABCYL substrate fluorescence; scaled: vehicle 0, mature enzyme 100 | shares compounds with KLK7 zymogen act;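 active = activation, as change over the incubation, above the mean of all tested compounds plus 3 SD, cut at about 13% in these data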
# EDANS-DABCYL int: fluorescence interference counter-screen for KLK7 activators | shares compounds with KLK7 zymogen act | EDANS-DABCYL substrate fluorescence interference, no enzyme, 4 h; solvent 0%, active enzyme control 100% | activation, % at 7 µM | 3,200 tested, 80% active | AID 686952;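 active = activation above the all-compound mean plus 3 SD, ignoring values outside control-based bounds, cut at about 4.8% in these data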;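 note: value is the 4 h activation minus the activation read at time zero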
# Starred values were filed as active, the others as inactive; . = no result given. This is a sample that favours compounds with a hit; in the whole collection about 2.8% have one here.
SMILES,bovine MsrA act,KLK7 zymogen act,MsrA inhibitor,SMARCA2 act,proKLK7 act conf,EDANS-DABCYL int
Cc1c(CC(=O)N2CCN(C(=O)C3COc4ccccc4O3)CC2)c(=O)oc2c(C)c(O)ccc12 (stereo not given),-6,39*,2,0,70*,70*
CCOC(=O)c1cc2c(=O)n3cccc(C)c3nc2n(CC(C)C)c1=NC(=O)c1ccco1,-3,74*,2,4,6,5.7*
COc1cc2c(C#N)c(N3CCOCC3)nc(N)c2c(N)n1,-1,22*,1,1,21*,23*
CC1(C)CC(=O)c2cc(OCC(=O)NCCN3CCCc4ccccc43)ccc2O1,-2,18*,1,-1,43*,39*
COC(=O)Cc1nnn2c1CC(OC)c1cc(Br)ccc1-2 (stereo not given),.,0,0,-2,.,.
CC(=O)Nc1ccc(C(=O)NCC(c2ccco2)N(C)C)cc1 (stereo not given),-3,0,0,1,.,.
Cc1c(CC(=O)N2CCN(C(=O)C3COc4ccccc4O3)CC2)c(=O)oc2cc(O)ccc12 (stereo not given),-5,58*,3,-2,74*,75*
COc1ccc(-c2cc(C(=O)OCC(=O)NC(C)C)c3ccccc3n2)cc1,-2,21*,0,4,33*,40*
CSc1nnc2c(n1)C[C@H](c1ccccc1)[C@@H](C)[C@@H](C(=O)N1CCCC1)C2,.,0,.,-1,.,.
COCCCn1c(=S)[nH]c2ccc(N3CCOCC3)cc2c1=O,-3,58*,1,-2,30*,49*
O=C(N/N=C/c1ccc(Br)s1)c1cccs1,-4,0,3,-2,.,.
CC1=CC(c2ccccc2)n2nc(N3C(=O)CCC3=O)nc2N1 (stereo not given),-2,76*,-1,1,112*,142*
N#Cc1nc(-c2cccs2)oc1NCCCN1CCOCC1,-3,42*,1,-1,78*,78*
CCCCn1c(N)c(N(CCOC)C(=O)c2nn(CC)c(=O)c3ccccc23)c(=O)[nH]c1=O,-12,-1,-1,3,.,.
CC1(C(=O)NCc2ccccc2)CN(S(C)(=O)=O)CC(=O)N1CCc1ccccc1F (stereo not given),.,0,1,-5,.,.
O=C1CCCC/C1=C\Nc1ccc(O)cc1,-3,0,3,-1,.,.
COc1ccc(NC(=O)C2(C)CCN2C(=O)Cc2ccc(Cl)cc2Cl)cc1OC (stereo not given),-2,0,-1,-1,.,.
CN1CCN(C(=O)c2cc3c(ccc4ccccc43)oc2=O)CC1,-3,56*,2,7,22*,21*
O=C1COC(c2ccccc2O)=NN1CCCl,-1,0,0,2,.,.
CNC(=O)c1ccc(Nc2nnc(-c3ccc(C(N)=O)cc3)c3ccccc23)cc1,-13,133*,3,1,7,108*
CCC(Oc1ccc2c(c1)C(=O)CC(C)(C)O2)C(=O)NCCN1CCCCCC1 (stereo not given),-1,129*,1,-5,49*,44*
Cc1oc2c(O)c(O)ccc2c(=O)c1-c1ccccc1,-13,1,1,4,.,.
CC(C)C1NC(C(=O)O)Cc2c1[nH]c1ccccc21 (stereo not given),-1,30*,2,-4,56*,49*
CCOC(=O)c1cc2c(=O)n3ccccc3nc2n(Cc2ccco2)c1=NC(=O)c1ccc(OC)cc1,-3,13*,0,-1,105*,104*
CC1=C(C(=O)N2CCCCCC2)CC(CC(=O)NCCN2CCOCC2)C(=O)N1Cc1ccc(F)cc1 (stereo not given),-4,0,-1,2,.,.
SMILES,bovine MsrA act,KLK7 zymogen act,MsrA inhibitor,SMARCA2 act,proKLK7 act conf,EDANS-DABCYL int
CC(NC(=O)c1ccncc1)c1ccccc1 (stereo not given),-7,0,0,-1,.,.
COc1cc2c(cc1OC)C(C)=NCC2,-1,115*,2,0,62*,77*
Cc1ccc(CNC(=O)NCc2ccccc2)cc1,-3,0,0,1,.,.
NNC(=O)c1ccc(CSc2cccc3cccnc23)cc1,-9,13*,1,-3,4,-1
Cc1ccccc1N(CC(=O)NC1CCCC1)C(=O)C1(C)CC(=O)N=C2C=CC=CN21 (stereo not given),1,3,1,2,.,.
COC(=O)CCCn1cc(CN2CC(N3CCN(Cc4cccc(C)c4)CC3)CS2(=O)=O)nn1 (stereo not given),-1,1,-1,-2,.,.
CCOC(=O)c1cc(-c2ccco2)nc2c1c(C)nn2CCC#N,-4,32*,1,1,-48,-66
O=C(Nc1ccc(F)cc1)Nc1c(-c2ccc(F)cc2)nc2ncccn12,.,15*,.,-1,5,5.1*
C[C@@H]1C(c2ccc(F)cc2)=NN(c2ccccc2)[C@H]1C(=O)N1CCOC1=O,-7,21*,3,-4,13*,24*
CC(=O)Nc1ccc2cc3ccc(NC(C)=O)cc3nc2c1,1,17*,2,3,34*,44*
CC1C(=O)N(Cc2cn(Cc3ccco3)nn2)CCS(=O)(=O)N1Cc1ccc(-c2ccncc2)cc1 (stereo not given),-3,0,0,5,.,.
CN(C)c1nc(N)c2nccnc2n1,-4,21*,2,-1,1,0
CN(CC(=O)NCc1ccncc1)S(=O)(=O)c1ccc(Cl)cc1,-3,0,0,1,.,.
CNc1cncc(-c2c(OC)cccc2OC)n1,-2,12,1,-5,.,.
Cc1ccccc1-c1nnc(SCc2ccccc2F)o1,-1,0,1,5,.,.
O=C(Nc1ccc(OC(F)F)cc1)c1ncc(Cl)c(Cl)c1Cl,-10,0,1,-5,.,.
O=c1c2ccccc2oc2cc(NCCCn3ccnc3)ccc12,-5,63*,2,7,66*,60*
CCOC(=O)c1cc(-c2cc3ccccc3o2)nc2c1c(=O)[nH]c(=O)n2CCOC,-3,19*,0,0,-447,-484
CCOC(=O)c1cc2c(=O)n3ccccc3nc2n(C(C)C)c1=NC(=O)c1ccco1,-3,44*,1,6,59*,51*
COc1ccc(-c2cc(NC(=O)Cc3c(C)[nH]c4ccccc34)ccc2Nc2cccnc2)cc1OC,.,-1,1,-1,.,.
CC(C)NC(=O)C1(C)CCN1C/C=C/c1ccccc1 (stereo not given),-5,0,1,-3,.,.
COC(=O)N/N=C(\C)c1cccs1,-3,0,1,-1,.,.
COc1ccc(CN2CCC(CNC(=O)NC3CCC(C)CC3)CC2)cc1 (stereo not given),.,0,.,-1,.,.
O=C(NCc1ccccc1Cl)[C@H]1CCCN1C(=O)[C@H]1CCCN1C(=O)c1cccc2ccccc12,3,0,-1,3,.,.
COC(=O)c1cc2c(s1)-c1ccccc1OC2,-1,82*,2,3,76*,80*
CCN1CCN(c2cc(C)c3cc(NC(=O)c4ccncc4)ccc3n2)CC1,-10,-1,3,-4,.,.
